# This excerpt belongs to a sample that is enriched for hits.
# ST2 inh = IL1RL1 inhibition. AlphaLISA ST2-Fc/biotin-IL-33 interaction, 1 h. inhibition, % for hits at 17 µM. 78,000 compounds, 2.3% hits. AID 1259354; in the data active means inhibition above about 30%
# Target sequence (Q01638 whole entry, looked up): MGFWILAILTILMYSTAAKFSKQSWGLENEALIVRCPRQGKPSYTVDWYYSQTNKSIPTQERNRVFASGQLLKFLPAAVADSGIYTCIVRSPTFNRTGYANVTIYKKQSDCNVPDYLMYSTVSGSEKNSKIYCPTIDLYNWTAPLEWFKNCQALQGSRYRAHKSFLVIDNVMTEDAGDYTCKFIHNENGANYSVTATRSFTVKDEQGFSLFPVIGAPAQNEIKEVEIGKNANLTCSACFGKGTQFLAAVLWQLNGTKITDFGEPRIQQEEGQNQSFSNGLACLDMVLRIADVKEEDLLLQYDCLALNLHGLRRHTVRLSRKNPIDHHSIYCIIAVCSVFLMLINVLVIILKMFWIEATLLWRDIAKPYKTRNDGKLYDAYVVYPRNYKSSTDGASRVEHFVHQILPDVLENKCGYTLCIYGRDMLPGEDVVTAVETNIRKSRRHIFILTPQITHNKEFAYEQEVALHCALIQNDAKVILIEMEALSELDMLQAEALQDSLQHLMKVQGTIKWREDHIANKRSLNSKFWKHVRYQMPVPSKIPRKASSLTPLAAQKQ
# A number is an active result; - = inactive; ! = a repeat was not active.
SMILES,ST2 inh
Cc1nnc(SCCn2c(N(C)Cc3ccccc3)nc3c2c(=O)[nH]c(=O)n3C)s1,-
Cc1ccc(C2=N/C(=C\c3ccccc3)C(=O)O2)cc1[N+](=O)[O-],-
O=C1C(=O)N(Cc2ccc(F)cc2)c2ccccc21,-
CCN(CC)CCN1C(=O)C(O)=C(C(=O)c2cccs2)C1c1cccc([N+](=O)[O-])c1 (stereo unspecified),-
COc1ccccc1N=c1oc2ccccc2cc1C(=O)Nc1ccccc1,41%
C=CCSc1nnc2c(n1)OC(c1ccccn1)N(C(C)=O)c1ccccc1-2 (stereo unspecified),-
N#Cc1ccc([N+](=O)[O-])cc1C#N,-
CCn1c(C)nnc1SCCn1cnc(-c2ccccc2)c1-c1cnn(C)c1,-
O=S(=O)(Cc1noc([C@@H]2C[C@@H](O)CN2CC2CC2)n1)c1ccc(F)cc1,-
Cc1cccc(NC(=O)CC(=O)N(C)Cc2cccc(-n3cccn3)c2)c1C,-
COc1ccc(/C=C2/SC(=O)N(CC(=O)Nc3cc(C)on3)C2=O)cc1OC,35.0%
CCC(=O)N1CCN(c2nc(Cc3ccccc3)c3c(c2C#N)CC(C)(C)OC3)CC1,-
Cc1c(C(=O)N2CCOCC2)oc2ccc(S(=O)(=O)N3CCCCCC3)cc12,-
Cc1ccc(/C=C2\N=C(c3ccc(I)cc3)OC2=O)o1,47.0%
NNC(=O)c1ccc(Br)cc1,-
CC(=O)c1ccc(CN2CCC3(CC2)N=C(c2ccccn2)NC3=O)cc1,-
CCOC(=O)C1C(=O)C=C(c2ccc(C)cc2)CC1c1ccccc1C (stereo unspecified),-
O=C(Nc1nc(-c2cccs2)cs1)c1ccc(Br)cc1,-
CCN1CCN(C(=O)c2cn(CC)c(=O)c3cc(OC)c(OC)cc23)CC1,-
O=c1c2c(nc(NCCO)n1-c1ccccc1)-c1ccccc1CC21CCCCC1,-
COc1ccc(NCCNC(=O)c2ccc(Cl)cc2)c([N+](=O)[O-])c1,32%
CCOc1ccc(N=C2S/C(=C\c3ccc(N(C)C)cc3)C(=O)N2CC)cc1,56.0%
COc1cc(OC)c(C2SCCN2S(=O)(=O)c2cccc(C)c2)cc1OC (stereo unspecified),-
O=C(CSc1nnc2c(n1)[nH]c1ccccc12)c1ccc(Cl)cc1,32.0%
Cc1ccc(N2C(=O)CC(Sc3nc4ccccc4o3)C2=O)cc1 (stereo unspecified),-
SMILES,ST2 inh
COc1cccc(-c2ccccc2NC(=O)C2CCN(Cc3cccc4ncccc34)CC2)c1,-
CCCS(=O)(=O)N1CCN(c2nc(C)cc(N3CCCC3)n2)CC1,-
CCOC(=O)c1cnn(-c2ccccc2)c1NC(=O)c1cccs1,-
CCOc1ccc(NC(=O)c2cc(OC)cc(OC)c2)c([N+](=O)[O-])c1,-
Cc1ccc2c(c1)c1c(n2C)C(C(N)=O)CCC1 (stereo unspecified),32%
CCOc1cc(/C=C2/Sc3ccccc3C2=O)ccc1O,59%
O=C(C[C@@H]1CCNC[C@@H]1Cc1cc(COc2ccccc2)on1)N1CCN(c2ccccc2)CC1,42%
COc1ccc(CCNC(C)=O)cc1,-
CCC(C)c1ccccc1OCC(=O)Nc1cc(C)on1 (stereo unspecified),-
CCCOC1CCCN(C(=O)c2cc(COc3ccccc3OC)on2)C1 (stereo unspecified),-
O=C(O)C1C2C=CC(C2)C1C(=O)N1CCCC1 (stereo unspecified),-
CCCCN(CC)Cc1c(C)[nH]c2ccccc2c1=O,-
Cc1cc(C)n(C(=O)COc2ccc(Cl)cc2C)n1,-
CCC1Oc2ccccc2N(CC(=O)N(C)CCC#N)C1=O (stereo unspecified),-
Cc1nnsc1CNc1nc(-c2cccnc2)nc2c1cnn2C,-
COc1ccc(OC)c(-c2ncnn2-c2sc3c(c2C#N)CCCCC3)c1,34%
COc1ccc(C2=NN(C(=O)CCC(=O)O)C(c3cc4ccc(C)cc4nc3Cl)C2)cc1 (stereo unspecified),-
CCCc1ccc(S(=O)(=O)N2CCN(c3cc(-c4ccc(F)cc4)ncn3)CC2)cc1,-
O=S1(=O)CCCC(CN2CC(c3cccnc3)C2)C1 (stereo unspecified),-
CC(Oc1cccc(Cl)c1)C(=O)N1CCCC1 (stereo unspecified),-
Cc1cc(C)n(CCCNC(=O)c2nc3ccccc3[nH]c2=O)n1,-
Cc1[nH]c2ccccc2c1C=C1C(=O)OC2(CCCCC2)OC1=O,48.0%
Cc1sc2nc3c(C(=O)N4CCC(C)CC4)cccn3c(=O)c2c1C,-
Cc1nnsc1CN(C)C(=O)CCC(=O)NC1CCCC1,97%
Cc1ccccc1CN1CC[C@H](c2nnc(-c3cncn3C)o2)C1,-
SMILES,ST2 inh
c1ccc(COc2cccc(CN3CCN(c4ncccn4)CC3)c2)cc1,-
Cc1ccccc1OCCCN1CCOCC1,-
CCn1ccc(C(=O)N(Cc2ccc(SC)cc2)C2CC2)n1,-
O=c1cc(Nc2ccccc2)c2ccccc2s1,-
Fc1ccccc1OCCN1CCNCC1,-
COc1ccc(-c2cnn(CCC(N)=O)c2)c(C)c1,-
CCn1c2ccccc2c2cc(CN3CCc4nnc(C(C)NC(=O)C5CC5)n4CC3)ccc21 (stereo unspecified),-
[O-][n+]1cccc2c(Br)cc(Br)c(O)c21,30%
CC(=O)c1ccc(N2CCOc3c(O)cc(-c4nc(C)cnc4C)cc3C2)nc1,-
CCCNC(=O)C1CCC(CNS(=O)(=O)c2cccc3nsnc23)CC1 (stereo unspecified),-
N#Cc1cc2c(=O)n3ccccc3nc2n(CCCn2ccnc2)c1=N,31%
O=C(O)c1ccc(-n2c(/C=C\c3cc(Br)ccc3O)nc3ccccc3c2=O)cc1,-
O=C(COc1ccccc1)N1CCN=C1SCc1ccccc1Cl,-
O=C(Nc1nnc(C2CC2)s1)c1csc2ccccc12,-
Cc1ccc(-n2c(SCC(=O)N3CCc4ccccc43)nc3c(c2=O)SCC3)cc1,97%!
CN1CCN(c2ncccc2CNC(=O)c2cnnn2-c2ccccc2)CC1,-
N#CC1=C(N)OC2=C(C(=O)CCC2)C1c1ccccc1[N+](=O)[O-] (stereo unspecified),-
COc1ccc(CCNC(=O)N2CCCCC2CCN2CCCC2=O)cc1 (stereo unspecified),-
Cc1cccc(OCC(=O)Nc2cc(N3CCCS3(=O)=O)ccc2C)c1,-
COc1ccc(C)cc1NC(=O)CNC(=O)c1cn(-c2ccccc2OC)c(=O)c2ccccc12,-
COc1cc(CN2CCCCCC2)c([N+](=O)[O-])cc1OC,-
CSC1=N/C(=C\c2ccc(C(=O)O)cc2)C(=O)S1,-
COc1cc(/C=C2\C(=O)Nc3ccc(Br)cc32)cc(Br)c1O,-
Cc1ccc(-c2cc(C(=O)NCC3CCCO3)c3ccccc3n2)c(C)c1 (stereo unspecified),-
CCOc1ccc(OCCN2CCOCC2)cc1,-
SMILES,ST2 inh
O=C(NC1CCCCC1)c1ccc(Cl)cc1,-
COc1ccccc1N1CCN(c2ncnc3sc(C(=O)O)c(C)c23)CC1,40%!
O=C(Cc1cccs1)N1CCc2c(c(C(=O)N3CCOCC3)nn2CCCc2ccccc2)C1,-
COc1cc(OC)cc(N2C(=O)CC(Sc3ncn[nH]3)C2=O)c1 (stereo unspecified),-
Cc1cccc(NC(=O)C(NS(=O)(=O)c2cccs2)C(C)C)c1C (stereo unspecified),-
COc1cccc(-c2nnnn2[C@H]2CO[C@H]3[C@@H]2OC[C@@H]3NC(=O)c2ccc(C(F)(F)F)cc2)c1,-
CC(=O)Nc1ccc(NC(=O)c2cc(I)ccc2Cl)cc1,-

# Screening data: PubChem BioAssay, Paczesny and Yang Labs, IUPUI and University of Michigan
